# How the values were obtained:
# Test in all cases: PBM binding z-score (relative to random genomic background probes); higher = stronger binding; sequences stand for … in GC…GCGATTGACAGCGTAGAATGAAGG
# [1] = system: FXR:RXRa (NR concentration 270 nM, RXRa partner concentration 90 nM)
# In short: (§1)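 Probes were double-stranded and carried 34-nt variable regions with direct-repeat seeds, single-nucleotide variants, half-site ablations and random human genomic background sequences, printed on custom Agilent 4×180K protein-binding microarrays. Arrays were incubated 1 h with ligand-free nuclear receptor dimers in PBS pH 7.4, 2% milk, 0.02% Triton X-100, 1 mM DTT, 0.2 mg/mL BSA and 0.4 mg/ml salmon testes DNA. Antibodies against each partner (one per run) detected binding, and scanned fluorescence was regression-normalized. Binding z-scores use the random background probes as reference.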
# [2] = system: LXRa:RXRa (NR concentration 270 nM, RXRa partner concentration 90 nM)
# In short: as §1
# [3] = system: LXRa homodimer (NR concentration 270 nM)
# In short: as §1
# [4] = system: LXRb:RXRa (NR concentration 270 nM, RXRa partner concentration 90 nM)
# In short: as §1
# [5] = system: LXRb homodimer (NR concentration 270 nM)
# In short: as §1
# [6] = system: PPARa:RXRa (NR concentration 270 nM, RXRa partner concentration 90 nM)
# In short: as §1
# [7] = system: PPARg:RXRa (NR concentration 180 nM, RXRa partner concentration 90 nM)
# In short: as §1
# [8] = system: PPARg:RXRa 270nM:90nM, anti-RXR (NR concentration 270 nM, RXRa partner concentration 90 nM)
# In short: as §1
# [9] = system: PPARg:RXRa 30nM:10nM, anti-RXR (NR concentration 30 nM, RXRa partner concentration 10 nM)
# In short: as §1
# [10] = system: PPARg:RXRa 90nM:30nM, anti-RXR (NR concentration 90 nM, RXRa partner concentration 30 nM)
# In short: as §1
# [11] = system: PPARg:RXRa DBDmut IVT, anti-RXR (DBD mutation: RXRa K156A/R161A, NR concentration 270 nM, RXRa partner concentration 90 nM)
# In short: as §1
# [12] = system: PPARg:RXRa IVT, anti-PPARg (NR concentration 270 nM, RXRa partner concentration 90 nM)
# In short: as §1
# [13] = system: PPARg DBDmut:RXRa IVT, anti-PPARg (DBD mutation: PPARg1 K132A/R137A, NR concentration 270 nM, RXRa partner concentration 90 nM)
# In short: as §1
# [14] = system: PPARg DBDmut IVT, anti-PPARg (DBD mutation: PPARg1 K132A/R137A, NR concentration 270 nM)
# In short: as §1
# [15] = system: PPARg homodimer (NR concentration 180 nM)
# In short: as §1
# [16] = system: PXR:RXRa (NR concentration 270 nM, RXRa partner concentration 90 nM)
# In short: as §1
# [17] = system: PXR homodimer (NR concentration 270 nM)
# In short: as §1
# [18] = system: RARa:RXR (NR concentration 270 nM, RXRa partner concentration 90 nM)
# In short: as §1
# [19] = system: RARa homodimer (NR concentration 270 nM)
# In short: as §1
# [20] = system: RARb:RXRa (NR concentration 270 nM, RXRa partner concentration 90 nM)
# In short: as §1
Sequence,PBM binding z-score [1],PBM binding z-score [2],PBM binding z-score [3],PBM binding z-score [4],PBM binding z-score [5],PBM binding z-score [6],PBM binding z-score [7],PBM binding z-score [8],PBM binding z-score [9],PBM binding z-score [10],PBM binding z-score [11],PBM binding z-score [12],PBM binding z-score [13],PBM binding z-score [14],PBM binding z-score [15],PBM binding z-score [16],PBM binding z-score [17],PBM binding z-score [18],PBM binding z-score [19],PBM binding z-score [20]
CAAACTAGGTCAAAGGTCAAAGTCGAGCCAACCA,8.73,7.31,6.02,7.38,3.55,7.8,14,11.4,12.3,13.1,8.73,9.33,2.23,2.15,5.09,7.21,2.02,8.8,3.18,5.96
AGAATGAGGTTATACGTAGACCAGGGAAGAAAGT,2.15,1.62,-0.0461,1.41,-0.0466,3.11,1.74,1.98,0.485,1.29,4.22,2.41,0.544,0.658,0.197,0.906,0.447,1.48,0.232,1.43
ATATGTAGGTTATCGGTTCATTCAGTTTGCGCAT,1.28,1.84,1.33,1.71,1.17,3.91,5.47,5.22,2.65,4.65,7.25,7.09,4.06,4.75,2.66,3.48,11.4,1.73,1.25,1.32
CCTAGCAGGCCAAGGTCACTCAAGCATTTCGCTT,3.06,2.72,0.474,2.51,-0.42,3.34,1.14,2.44,-0.0507,1.65,2.14,1.93,-1.42,-0.849,1.92,3.35,0.64,3.65,0.757,3.55
CCAGACAGGTGAAAGGTAAGTCAGTCTGGTACGC,0.207,0.575,-0.142,0.505,-0.505,2.87,4.52,5.14,3,4.82,2.21,2.43,-0.386,-0.609,0.848,0.517,-0.131,1.06,0.44,1.14
ACTAGTTTGTCAGCTGAGGTCACACACAATTCGG,3.55,3.38,2.38,3.67,1.33,3.71,1.49,2.21,0.672,1.86,1.11,2.31,0.92,1.54,2.72,4.87,2.34,4.4,1.24,3.28
CCTAGCAGACCAGGGTCACTCAAGCATTTCGCTT,2.1,1.88,-0.131,2.25,-0.581,3.23,0.556,1.21,-0.525,0.444,-0.221,0.416,-0.792,-1.1,0.914,2.63,-0.0947,3.3,-0.0324,2.32
